# The full list was thinned out, with the strongest signals kept by preference.
# Experiments:
# Test in all cases: glycan array binding signal (z-score within array); higher = stronger binding
# Conditions in all cases: glycan notation: IUPAC condensed, linker removed
# [1] = target: Fuc(a1-2)Gal(b1-4)GlcNAc
# Method in brief: (§1)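 From the Consortium for Functional Glycomics database, 3228 arrays were curated, keeping only those whose protein sequence was available. Binding is given as a within-array Z-score averaged across arrays sharing a protein sequence and across linkers. Negative Z-scores can be read as non-binding.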
# [2] = target: Fuc(a1-4)GlcNAc
# Method in brief: as §1
# [3] = target: Gal(b1-2)Gal
# Method in brief: as §1
# [4] = target: Gal(b1-3)Gal
# Method in brief: as §1
# [5] = target: Gal(b1-3)GalNAc(b1-4)[Neu5Ac(a2-3)]Gal(b1-4)Glc
# Method in brief: as §1
# [6] = target: Gal(b1-3)[Neu5Ac(a2-6)]GlcNAc
# Method in brief: as §1
# [7] = target: Gal3S(b1-3)[Fuc(a1-4)]GlcNAc
# Method in brief: as §1
# [8] = target: Gal4S6S(b1-4)GlcNAc
# Method in brief: as §1
# [9] = target: GlcA(b1-3)Gal
# Method in brief: as §1
# [10] = target: GlcNAc(b1-3)Gal(b1-4)GlcNAc(b1-3)Gal(b1-4)GlcNAc
# Method in brief: as §1
# [11] = target: GlcNAc(b1-4)[GlcNAc(b1-6)]GalNAc
# Method in brief: as §1
# [12] = target: Kdn(a2-3)Gal(b1-3)GlcNAc
# Method in brief: as §1
# [13] = target: Man(a1-2)Man(a1-2)Man(a1-3)[Man(a1-2)Man(a1-6)[Man(a1-3)]Man(a1-6)]Man(b1-4)GlcNAc(b1-4)GlcNAc
# Method in brief: as §1
# [14] = target: Man(a1-2)Man(a1-3)[Man(a1-2)Man(a1-6)]Man
# Method in brief: as §1
# [15] = target: Man(b1-4)GlcNAc
# Method in brief: as §1
# [16] = target: Neu5Ac(a2-3)Gal(b1-3)GlcNAc
# Method in brief: as §1
# [17] = target: Neu5Ac(a2-3)Gal(b1-3)[Neu5Ac(a2-6)]GalNAc
# Method in brief: as §1
# [18] = target: Neu5Ac(a2-3)Gal(b1-4)[Fuc(a1-3)]GlcNAc(b1-3)Gal(b1-4)GlcNAc
# Method in brief: as §1
# [19] = target: Neu5Ac(a2-3)Gal(b1-4)[Fuc(a1-3)]GlcNAc(b1-3)Gal(b1-4)[Fuc(a1-3)]GlcNAc(b1-3)Gal(b1-4)[Fuc(a1-3)]GlcNAc
# Method in brief: as §1
# [20] = target: Neu5Ac(a2-3)[Neu5Ac(a2-6)]GalNAc
# Method in brief: as §1
# [21] = target: Neu5Ac(a2-6)GalNAc
# Method in brief: as §1
# [22] = target: Neu5Ac(a2-8)Neu5Ac(a2-8)Neu5Ac
# Method in brief: as §1
# [23] = target: Neu5Ac(a2-3)Gal(b1-4)GlcNAc6S
# Method in brief: as §1
# [24] = target: Neu5Ac(a2-6)Gal(b1-4)GlcNAc
# Method in brief: as §1
# [25] = target: Neu5Ac(a2-6)Gal(b1-4)GlcNAc(b1-2)Man(a1-3)[Man(a1-6)]Man(b1-4)GlcNAc(b1-4)GlcNAc
# Method in brief: as §1
# [26] = target: Neu5Ac(a2-6)Gal(b1-4)GlcNAc(b1-3)Gal(b1-4)GlcNAc
# Method in brief: as §1
# [27] = target: Neu5Gc(a2-3)Gal(b1-3)[Fuc(a1-4)]GlcNAc
# Method in brief: as §1
Binder,glycan array binding signal (z-score) [1],glycan array binding signal (z-score) [2],glycan array binding signal (z-score) [3],glycan array binding signal (z-score) [4],glycan array binding signal (z-score) [5],glycan array binding signal (z-score) [6],glycan array binding signal (z-score) [7],glycan array binding signal (z-score) [8],glycan array binding signal (z-score) [9],glycan array binding signal (z-score) [10],glycan array binding signal (z-score) [11],glycan array binding signal (z-score) [12],glycan array binding signal (z-score) [13],glycan array binding signal (z-score) [14],glycan array binding signal (z-score) [15],glycan array binding signal (z-score) [16],glycan array binding signal (z-score) [17],glycan array binding signal (z-score) [18],glycan array binding signal (z-score) [19],glycan array binding signal (z-score) [20],glycan array binding signal (z-score) [21],glycan array binding signal (z-score) [22],glycan array binding signal (z-score) [23],glycan array binding signal (z-score) [24],glycan array binding signal (z-score) [25],glycan array binding signal (z-score) [26],glycan array binding signal (z-score) [27]
"Dectin-1 CTLD (Mus musculus), Q6QLQ4 (protein) MKYHSHIENLDEDGYTQLDFSTQDIHKRPRGSEKGSRAPSSPWRPIAVGLGILCFVVVVVAAVLGALAFWRHNSGRNPEEKDNFLSRNKENHKPTESSLDEKVAPSKASQTTGGFSQSCLPNWIMHGKSCYLFSFSGNSWYGSKRHCSQLGAHLLKIDNSKEFEFIESQTSSHRINAFWIGLSRNQSEGPWFWEDGSAFFPNSFQVRNTVPQESLLHNCVWIHGSEVYNQICNTSSYSICEKEL",-0.083,-0.141,-0.384,-0.471,-0.16,-0.392,-0.474,-0.021,4.11,-0.18,9.99,-0.044,0.004,-0.241,-0.259,-0.294,-0.324,-0.03,7.53,-0.211,0.06,5.28,,,,,
"Tachylectin-2 (Tachypleus tridentatus), TAL2_TACTR (protein) VGGESMLRGVYQDKFYQGTYPQNKNDNWLARATLIGKGGWSNFKFLFLSPGGELYGVLNDKIYKGTPPTHDNDNWMGRAKKIGNGGWNQFQFLFFDPNGYLYAVSKDKLYKASPPQSDTDNWIARATEIGSGGWSGFKFLFFHPNGYLYAVHGQQFYKALPPVSNQDNWLARATKIGQGGWDTFKFLFFSSVGTLFGVQGGKFYEDYPPSYAHDNWLARAKLIGNGGWDDFRFLFF",,,,,,,,,,,,,,,,,,,,,,,-0.232,-0.176,-0.295,-0.249,-0.316

# Source: the supplement of paper PMC8728848
